Source: PubChem
This is a sample that favours compounds with a hit; in the whole collection about 1.6% have one here.
KCNQ2 inh = blocks the rat KCNQ2 potassium channel; O88943; CHO-K1 KCNQ2, FluxOR thallium flux, 20 min; stronger effect = lower value; B-score at 10 µM; hit rate 1.1% among 310,000;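 active means fluorescence ratio B-score at most minus 3 library SDs, with starting brightness B-score within 2 library SDs, cut at about -5.5 in these data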
Target sequence (O88943 whole entry, looked up): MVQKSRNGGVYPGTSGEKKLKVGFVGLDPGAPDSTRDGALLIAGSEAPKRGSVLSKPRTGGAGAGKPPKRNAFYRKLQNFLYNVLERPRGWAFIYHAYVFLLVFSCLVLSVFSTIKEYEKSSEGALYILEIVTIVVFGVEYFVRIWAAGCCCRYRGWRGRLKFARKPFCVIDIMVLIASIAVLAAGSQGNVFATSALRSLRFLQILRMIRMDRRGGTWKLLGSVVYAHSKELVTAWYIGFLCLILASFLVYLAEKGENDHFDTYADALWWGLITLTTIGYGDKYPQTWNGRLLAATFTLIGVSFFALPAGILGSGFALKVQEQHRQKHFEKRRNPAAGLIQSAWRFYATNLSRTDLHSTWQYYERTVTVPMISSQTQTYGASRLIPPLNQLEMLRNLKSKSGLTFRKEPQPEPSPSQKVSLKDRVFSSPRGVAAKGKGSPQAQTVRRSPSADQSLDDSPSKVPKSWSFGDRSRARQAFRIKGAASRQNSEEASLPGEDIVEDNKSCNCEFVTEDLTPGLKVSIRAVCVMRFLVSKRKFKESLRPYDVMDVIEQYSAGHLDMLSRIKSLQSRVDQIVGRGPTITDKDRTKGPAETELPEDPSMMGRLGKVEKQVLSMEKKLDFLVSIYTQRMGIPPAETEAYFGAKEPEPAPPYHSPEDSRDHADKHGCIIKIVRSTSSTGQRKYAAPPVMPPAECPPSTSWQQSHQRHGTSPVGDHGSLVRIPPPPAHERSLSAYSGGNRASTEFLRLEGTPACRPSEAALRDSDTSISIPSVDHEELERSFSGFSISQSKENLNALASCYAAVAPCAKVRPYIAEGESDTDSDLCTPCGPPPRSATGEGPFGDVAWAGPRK
KCNQ2 enhance = enhances the rat KCNQ2 potassium channel | AID 2239 | CHO-K1 KCNQ2, FluxOR thallium flux fluorescence; stronger effect = higher value | O88943 | B-score at 10 µM | hit rate 0.54% among 310,000;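 active means fluorescence ratio B-score at least 3 SD of library B-scores, with initial fluorescence B-score within 3 of them, cut at about 5.3 in these data; same plate scores as AID 2156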;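 further: B-score of peak minus minimum over baseline fluorescence ratio after K+ and Tl+ stimulus; positive B-score means potentiation of KCNQ2 with more thallium influx and brighter signal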
KCNQ2 inh conf = confirmation of rat KCNQ2 potassium channel inhibitors. shares compounds with KCNQ2 inh. KCNQ2-expressing cells, thallium flux, inhibition; stronger effect = lower value. activity change, negative = inhibition, % at 10 µM. hit rate 57% among 1,000;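 further: 0% = vehicle wells and values are ratio percent relative to vehicle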
KCNQ1 spec = KCNQ2 inhibitor that also affects human KCNQ1 channel; shares compounds with KCNQ2 inh; KCNQ1-expressing cells, FluxOR thallium flux fluorescence; stronger effect = lower value; activity change, negative = inhibition, % at 10 µM; hit rate 15% among 1,000; AID 493026;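 active means activity change at least 3 SD of negative controls below their mean in both duplicate wells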;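 further: CHO cells stably transfected with KCNQ1 and depolarized by potassium stimulus; peak minus minimum fluorescence over baseline after thallium addition; 0% = vehicle negative control and -100% = blank without thallium stimulus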
CHO parental ctr = KCNQ2 inhibitor counter-screen hit in parental CHO cells; activity change, % at 10 µM; shares compounds with KCNQ2 inh; thallium flux counter-screen; stronger effect = lower value; hit rate 14% among 1,000;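 further: 0% = vehicle negative controls with stimulus buffer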
KCNQ2 patch conf = rat KCNQ2 inhibition confirmed by electrophysiology; KCNQ2-expressing cells, automated patch clamp current; hit rate 49% among 550; calls only at 10 µM; shares compounds with KCNQ2 inh
Starred values were filed as active, the others as inactive; i = inactive; · = no result given; + = active, no number. Unless noted, how the calls were made is not given here.

SMILES	KCNQ2 inh	KCNQ2 enhance	KCNQ2 inh conf	KCNQ1 spec	CHO parental ctr	KCNQ2 patch conf
COc1ccccc1CC(=O)N1CCN(S(=O)(=O)c2ccccc2)CC1	i	·	·	·	·	·
O=C(O)[C@@H]1CCCC[C@@H]1C(=O)N1CCc2ccccc2C1CN1C(=O)c2ccccc2C1=O (stereo partly specified)	i	·	·	·	·	·
COc1cc(CC(=O)NC2CCCc3ccccc32)cc(OC)c1OC (stereo unspecified)	i	0.39	·	·	·	·
Cc1ccc(NC(=O)CSc2nc3c(c(=O)[nH]2)CCC3)c(C)c1	i	0.29	·	·	·	·
O=S(=O)(c1ccc2ccccc2c1)N(CC(O)COCc1ccco1)c1ccccc1 (stereo unspecified)	-8.9*	-8.9	-20%*	i	i	+
O=c1cc(CN2CCN(Cc3ccc(F)cc3)C(CCO)C2)[nH]c2ccccc12 (stereo unspecified)	i	0.23	·	·	·	·
COCC1CCN(C(=O)c2cc(COc3ccccc3SC)on2)C1 (stereo unspecified)	i	3	·	·	·	·
COc1cc(C2C(C#N)=C(N)N(N(C)C)C3=C2C(=O)CC(C)(C)C3)cc(OC)c1OC (stereo unspecified)	i	1.1	·	·	·	·
CN(C)CCNC(=O)/C(=C/c1ccc(-c2ccc(Cl)cc2Cl)o1)NC(=O)c1ccccc1	-9.5*	-9.5	-39%*	-35%*	-33%*	·
CCN1C(=O)/C(=C/N(C(C)=O)c2ccccc2)N(c2ccccc2)C1=S	-9.6*	-9.6	i	i	i	·
CC1CCN(c2ccccc2NC(=O)c2ccc(F)cc2)CC1	-9.3*	-9.3	-17%*	i	i	i
COC(=O)c1ccc(S(=O)(=O)c2ccc(Cl)cc2)c(N)c1	i	·	·	·	·	·
COc1ccc(/C=C/C(=O)N(Cc2ccccc2)c2ccccn2)cc1OC	-7.7*	-7.7	-18%*	i	i	+
CCOc1cc(/C=C2\CCCc3c2nc2ccccc2c3C(=O)O)ccc1OC	i	·	·	·	·	·
Cc1ccc(NCCC(=O)c2cccs2)cc1C	-6.7*	-6.7	i	i	i	·
O=C1C2ON(c3ccccc3)C(c3cccnc3)C2C(=O)N1Cc1ccccc1 (stereo unspecified)	i	·	·	·	·	·
O=C1CCC([N+](=O)[O-])C(C2CC=CCC2)N1 (stereo unspecified)	i	0.27	·	·	·	·
CCN(CC)C(=O)C1CCCN(C(=O)c2oc3ccc(C)cc3c2C)C1 (stereo unspecified)	-7*	-7	i	i	i	·
COc1cccc(NC(=O)Nc2ccc(C(C)(C)C)cc2)c1	-8.7*	-8.7	i	i	i	·
Cc1cc(C)c(OCC(=O)N2CC=C(c3ccccc3)CC2)c(C)c1	-6.9*	-6.9	-29%*	i	i	i
Cc1ccc(S(=O)(=O)CCc2ccncc2)cc1	i	0.85	·	·	·	·
Cc1ccccc1NC(=O)CSc1nnc(Cc2ccccc2)c(=O)n1N	i	0.85	·	·	·	·
Cc1ccc(CN=c2c([N+](=O)[O-])nn(-c3cccc(C)c3)n2O)cc1	-7*	-7	-19%*	i	i	i
COc1ccccc1N1CCN(C(=O)c2oc3ccc(Br)cc3c2C)CC1	i	·	·	·	·	·
Cc1ccnc(NC(=O)C2CC(=O)N(Cc3ccccc3)C2)c1 (stereo unspecified)	i	0.46	·	·	·	·
SMILES	KCNQ2 inh	KCNQ2 enhance	KCNQ2 inh conf	KCNQ1 spec	CHO parental ctr	KCNQ2 patch conf
COc1ccc2ccccc2c1CN(C)Cc1ccccc1	i	1.7	·	·	·	·
O=C(NCC(c1ccco1)N1CCc2ccccc2C1)C(=O)Nc1ccccc1F (stereo unspecified)	-7*	-7	-26%*	i	i	i
O=C(C1CC1)N1N=C(c2ccccc2)CC1(O)C(F)(F)C(F)(F)F (stereo unspecified)	i	0.72	·	·	·	·
CC(NC=O)c1nc2ccccc2n1CCc1ccccc1 (stereo unspecified)	i	·	·	·	·	·
CC(C)CN(CC(C)C)CC(O)COc1ccc([N+](=O)[O-])cc1 (stereo unspecified)	i	·	·	·	·	·
Cc1ccc(C(c2nnnn2C2CCCCC2)N(C)C2CCCCC2)cc1 (stereo unspecified)	-8.3*	-8.3	i	i	i	·
CC(C)(C)n1nnnc1C(c1cccs1)N1CCCC2(CCCCC2)C1 (stereo unspecified)	-7.5*	-7.5	-33%*	-38%*	-30%*	i
NC(=O)C1CCN(C(=O)NC2CC(=O)N(c3ccc4c(c3)OCCO4)C2)CC1 (stereo unspecified)	i	0.18	·	·	·	·
CC(C)(C)c1ccc(OCCN2CCCC2)cc1	i	·	·	·	·	·
CCc1ccc(-c2cc3c(=O)n(CC(=O)NCCCN4CCN(C)CC4)ncn3n2)cc1	i	·	·	·	·	·
CC1=C(C(=O)NC(C)c2ccc3c(c2)OCCO3)C2(CCC(C)CC2)OC1=O (stereo unspecified)	-10*	-10	-26%*	i	i	+
